Out of some 220,000 compounds screened, about 710 (0.32%) were called active. This is one part of a sample in which actives are shown more often than they occur. No stated cut-off is given here; in the data, active means binding response below about 49% or above about 150%; inactive means in between.

Guanine nucleotide-binding protein G(o) subunit alpha (Homo sapiens), sequence (P09471 whole entry, looked up): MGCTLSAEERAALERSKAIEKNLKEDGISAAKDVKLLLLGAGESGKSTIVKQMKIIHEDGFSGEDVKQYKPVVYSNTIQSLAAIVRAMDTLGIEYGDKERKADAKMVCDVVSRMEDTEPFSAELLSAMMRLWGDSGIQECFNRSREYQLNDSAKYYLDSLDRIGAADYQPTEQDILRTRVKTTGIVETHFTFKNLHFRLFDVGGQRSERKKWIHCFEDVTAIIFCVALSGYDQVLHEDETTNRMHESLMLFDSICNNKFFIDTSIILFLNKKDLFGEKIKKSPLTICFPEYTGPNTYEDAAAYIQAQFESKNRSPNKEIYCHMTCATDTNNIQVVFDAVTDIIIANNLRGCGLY

This assay addresses Guanine nucleotide-binding protein G(o) subunit alpha (Homo sapiens) (UniProt P09471). Kind of assay: RGS4-Galphao interaction inhibitors and enhancers – biochemical, multiplexed bead flow cytometry, primary screen (AID 1415).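 Further: fluorescent Galphao activated with aluminum fluoride binding bead-coupled RGS4.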 The following applies: at 10 µM, actives lie on both sides.
Take `COc1ccc(/C(O)=C2\C(=O)C(=O)N(Cc3ccco3)C2c2ccc(OC)cc2OC)cc1` (stereo not given): the binding response (% of control) was 99.5% (inactive). In the case of `COc1ccc(CC(=O)n2nc(-c3cccnc3)nc2N)cc1`, the binding response (% of control) is 96.8% (inactive). For the compound `Cc1nc2cc(NC(=O)Nc3cccc(F)c3)ccc2n1C`, the binding response (% of control) was 91.6% (inactive). Under `O=C(COc1ccccc1)N1CCc2ccccc2C1` stands 103% (inactive). The figure for `Cc1cnc(C(=O)OCC(=O)N2CCc3ccccc32)cn1` is 104% (inactive); for `Cc1cc(C)cc(N(CC(=O)Nc2c(C)n(C)n(-c3ccccc3)c2=O)S(C)(=O)=O)c1` it is -43.6% (active); for `COc1cc(C(CCN2CCN(c3ccccc3)CC2)c2c(OC)cc(OC)c3ccc(=O)oc23)cc(OC)c1OC` (stereo not given) it is 101% (inactive). Under `O=C(CSc1ccc([N+](=O)[O-])cn1)Nc1ccc(N2CCOCC2)c(Cl)c1` stands 94.7% (inactive); under `Cc1cc(NC(=O)OC(C)C)ccc1-c1ccc(NC(=O)OC(C)C)cc1C`, 96.1% (inactive); under `N#Cc1nc(Cc2ccccc2)oc1NCCc1ccccc1`, 103% (inactive).

Turning to `C=CCc1cccc2cc(C(=O)Nc3ccc(NC(C)=O)cc3)c(=O)oc12`, the binding response (% of control) was 102% (inactive). The figure for `Cc1ccc(N2C(=O)C3CC3C2=O)cc1` (stereo not given) is 100% (inactive); for `COc1ccc(OC)c(-n2c(-c3ccn[nH]3)n[nH]c2=S)c1` it is 96.7% (inactive); for `COc1cc(NC(=O)CSc2nnc3ccc(-c4ccncc4)nn23)cc(OC)c1` it is 98.4% (inactive).

As to `O=C(NCc1ccc(F)cc1)C1CCC(CNc2c(N3CCOCC3)c(=O)c2=O)CC1` (stereo not given), the binding response (% of control) is 11.6% (active).

On to `N#Cc1nc(COc2ccc(-c3ccccc3)cc2)oc1NCc1cccnc1`, for which the binding response (% of control) was 153% [activator] (active). The figure for `CC(=O)c1cc(-c2ccccc2)n(CC(=O)NC2CCCCC2)c1C` is 94.2% (inactive); for `C/C(=N\NC(=S)NC(C)C)c1ccc(C(C)(C)C)cc1` it is 102% (inactive). Under `CCCCCCCN=C(C)c1ccccc1O` stands 103% (inactive); under `CC(C)=CCC/C(C)=C/C(=O)O`, 92.6% (inactive); under `O=C(CN1CCCCCC1)N1c2ccccc2Sc2ccc(C(F)(F)F)cc21`, 89.3% (inactive). On to `CCOC(=O)N1CCN(C(=O)COc2ccc(Cl)cc2C)CC1`, for which the binding response (% of control) is 102% (inactive).

`COc1cc(OC)nc(NC(=O)CCl)n1`: the binding response (% of control) is 101% (inactive).

For the compound `O=C(Cc1c[nH]c2ccccc12)OCCOC(=O)Cc1c[nH]c2ccccc12`, the binding response (% of control) was 97.3% (inactive). Take `Cc1ccccc1C1=NC(C(F)(F)F)(C(F)(F)F)c2c(n(-c3ccc(F)cc3)c(=O)[nH]c2=O)N1`: the binding response (% of control) was 104% (inactive). For the compound `COc1c(O)cc2oc(-c3ccc(O)c(O)c3)cc(=O)c2c1O`, the binding response (% of control) was 90.8% (inactive). Under `O=C(NNC1=C(C(=O)C(F)(F)F)CCC1)c1ccncc1` stands 86.6% (inactive); under `COc1cccc(C(=O)NCCSc2ccc(Br)cc2)c1`, 19.5% (active). Regarding `COC(=O)[C@H]1Cc2cnoc2C[C@]1(C)C(=O)O`, the binding response (% of control) is 101% (inactive). The figure for `COc1cc(C2/C(=C(\O)c3ccc4c(c3)CC(C)O4)C(=O)C(=O)N2Cc2ccco2)ccc1O` (stereo not given) is 18.3% (active); for `CCOc1ccccc1Oc1cn[nH]c1-c1ccc(OC)cc1O` it is 99% (inactive). Under `C=CCN1CC(C)/C(=N\O)CC1C` (stereo not given) stands 99.6% (inactive). As for `O=C(Nc1cc(Cl)cc(Cl)c1)C(NCCCO)c1ccccc1` (stereo not given), the binding response (% of control) is 102% (inactive). Under `Cc1cccc(S(=O)(=O)CC(=O)Nc2nc(-c3ccccc3)cs2)c1` stands 183% [activator] (active); under `O=C(CN(C(=O)c1csnn1)c1cccc(F)c1)NCc1ccc(F)cc1`, 97.4% (inactive).

For `NS(=O)(=O)c1ccc(Nc2nc(-c3ccccc3)cs2)cc1`, the binding response (% of control) is 106% (inactive).

With `CCOc1ccc(-c2ccc(SCC(=O)N3CCOCC3)nn2)cc1`, the binding response (% of control) was 104% (inactive). Under `C=CCn1c(=NC(=O)c2cccs2)sc2cc(NC(C)=O)ccc21` stands 154% [activator] (active); under `Cc1cc(N2CCOCC2)nc(-c2ccc(Br)cc2)n1`, 95.9% (inactive).

Turning to `COc1ccc(CCNS(=O)(=O)c2cccc3cccnc23)cc1OC`, the binding response (% of control) is 97.9% (inactive). The figure for `COC(=O)c1ccccc1OCC(=O)N1CCN(c2ccc(Cl)cc2)CC1` is 349% [activator] (active). Under `COCCCN1C(=O)C(=O)/C(=C(/O)c2ccc3c(c2)CC(C)O3)C1c1cccnc1` (stereo not given) stands 95% (inactive); under `CCOC(=O)c1ccc(NC(=O)c2nc[nH]c2C(=O)N[C@@H](CCCCNC(=O)OC(C)(C)C)C(=O)OC(C)(C)C)cc1`, 96.7% (inactive). For the compound `Oc1ccc2ccccc2c1N=Nc1nccs1`, the binding response (% of control) is 99.9% (inactive). `Cc1ccc2[nH]c(=O)c(CN3CCCCC3)c(-c3ccccc3)c2c1`: the binding response (% of control) was 101% (inactive). Under `CCN(CC)CCOc1ccc2c(c1)C(=NNC(=O)c1ccccn1)c1cc(OCCN(CC)CC)ccc1-2` stands 172% [activator] (active); under `COc1ccc(C2=NOC(COC(=O)c3ccc4ccccc4n3)C2)cc1` (stereo not given), 99.3% (inactive); under `Cc1ccsc1/C=N/Nc1ccc(Cl)nn1`, 108% (inactive).

On to `O=C(CCCCCn1c(=O)[nH]c2ccccc2c1=O)NCCc1c[nH]c2ccccc12`, for which the binding response (% of control) is 100% (inactive). The figure for `COc1ccc(CC(=O)N/N=C(\C)c2ccccn2)cc1` is 91.7% (inactive); for `COc1ccc(COCCN2CCN(S(=O)(=O)c3ccccc3)CCC2=O)cc1` it is 84% (inactive); for `CN1CCN(C(CNS(=O)(=O)c2cccs2)c2cccnc2)CC1` (stereo not given) it is 0.16% (active). The figure for `OCCC1CN(Cc2cccc(OC3CCCC3)c2)CCN1Cc1ccsc1` (stereo not given) is 100% (inactive); for `Cc1c(C(=O)Nc2ccccc2Cl)oc2ccc(S(=O)(=O)N3CCC4(CC3)OCCO4)cc12` it is 106% (inactive). Under `O=C(COC(=O)/C=C/c1ccc2c(c1)OCO2)NC1CCS(=O)(=O)C1` (stereo not given) stands 104% (inactive); under `COc1cc(C(=O)OCc2ccc([N+](=O)[O-])cc2)cc(OC)c1OC`, 98.2% (inactive).

For the compound `Cn1cc(C(=O)NCc2ccccc2F)cn1`, the binding response (% of control) is 101% (inactive). As for `CCCC(=O)n1nc(-c2ccccc2)nc1N`, the binding response (% of control) is 25.8% (active). For `CCOc1cccc(OCCCOc2cccc3cccnc23)c1`, the binding response (% of control) is 93% (inactive). Under `C#CCO[C@@H]1C[C@H](n2cnc3c(=O)[nH]c(NC(=O)C(C)C)nc32)O[C@@H]1CO` stands 81.4% (inactive). The figure for `O=S(=O)(c1ccccc1)N(CC(O)CN1CCCCC1)c1ccccc1` (stereo not given) is 103% (inactive); for `O=C(CNCc1cccs1)Nc1cc(S(=O)(=O)N2CCCC2)ccc1Cl` it is 103% (inactive); for `CC(=O)c1ccc(NC(=S)N(Cc2ccccc2)C(C)C2CC2)cc1` (stereo not given) it is 106% (inactive). Under `COc1ccc(CCNC(=O)C2CC3Cn4c(nc5cc(C)c(C)cc54)C3N2C)cc1` (stereo not given) stands 103% (inactive); under `O=C(COc1ccc(Cl)cc1)N1CCN(c2cccc(C(F)(F)F)c2)CC1`, 101% (inactive). Turning to `OCCC1CN(Cc2ccc(Oc3ncccn3)cc2)CCN1CCc1ccccc1` (stereo not given), the binding response (% of control) was 98.9% (inactive). Consider `COc1ccc(Cl)cc1C(=O)NNC(=O)c1nc2nc(C)cc(C)n2n1`, for which the binding response (% of control) is 103% (inactive).

On to `CCCSc1nc(NCc2ccco2)c2c3c(sc2n1)COC(C)(CC)C3` (stereo not given), for which the binding response (% of control) is 104% (inactive).

As to `Cc1nc(N)[nH]c(=O)c1Oc1cccc(C(F)(F)F)c1`, the binding response (% of control) was 99.6% (inactive). The figure for `Cc1ccc(NC(=O)CNCc2ccccn2)cc1S(=O)(=O)N(C)C` is 97.3% (inactive). Regarding `N#Cc1nc(-c2ccc(OCc3ccccc3)cc2)oc1NCCCN1CCOCC1`, the binding response (% of control) is 100% (inactive). The figure for `O=C(O)CCCCCNc1ncnc2ccc(Br)cc12` is 98% (inactive); for `CC(=O)c1ccc(S(=O)(=O)N2CCN(C(=O)/C=C/c3ccc4ccccc4n3)CC2)cc1` it is 84% (inactive); for `Cc1ccccc1CC1(CO)CCCN(C(=O)c2cc(-c3ccccc3)no2)C1` (stereo not given) it is 110% (inactive). The figure for `O=C(CN1CCCCC1)N1c2ccccc2Sc2ccc(C(F)(F)F)cc21` is 21.1% (active); for `Cc1ccc(N(CC(O)CN2CCCC2)S(=O)(=O)c2ccccc2)cc1` (stereo not given) it is 101% (inactive); for `COC(=O)c1c(C(=O)OC)c(-c2cccc(C)c2)n2c1CS(=O)C2` (stereo not given) it is 91.5% (inactive). Under `Cc1ccc(N2C(=O)C3C(c4ccccc4)(C2=O)C3(c2ccccc2)c2ccccc2)cc1` (stereo not given) stands 8.37% (active); under `CCCNC(=S)NC1CC2CCCC(C1)N2CC(C)C` (stereo not given), 99.3% (inactive). Take `COc1ccccc1-n1cn[nH]c1=S`: the binding response (% of control) was 98.6% (inactive). The figure for `CCOc1ccccc1NC(=O)CCN1CCN(S(=O)(=O)c2ccc(OC)cc2)CC1` is 97% (inactive). On to `Cc1cc2nc(C)n(CCCNC(=O)Nc3ccccc3)c2cc1C`, for which the binding response (% of control) was 158% [activator] (active). Turning to `Cc1cccc(NC(=O)CSc2nnc(CCNC(=O)OC(C)(C)C)o2)c1C`, the binding response (% of control) was 93.8% (inactive). Under `CC(NC(=O)C1CCC(CNc2c(N3CCOCC3)c(=O)c2=O)CC1)c1ccccc1` (stereo not given) stands 99.8% (inactive); under `Cc1ccc(C(=O)Cc2nnc(C)s2)cc1`, 100% (inactive); under `CCCCOC(=O)Cn1c(=N)n(CCN(CC)CC)c2ccccc21`, 184% [activator] (active). Take `COc1ccccc1NC(=O)C[n+]1ccccc1`: the binding response (% of control) is 96% (inactive). The figure for `CCCn1nnnc1NC(=O)COc1ccc(Cl)cc1C` is 22.6% (active); for `COc1ccc(OC)c(/C=N/NC(=O)CSc2nnc(C)n2-c2ccccc2)c1` it is 96.1% (inactive); for `Cc1ccc(Cn2c(SCC(=O)N/N=C/c3ccccc3OCC(=O)O)nc3ccccc32)cc1` it is 98.8% (inactive).

The values are drawn from PubChem BioAssay AID1415 (NMMLSC, 2008).
